AMA1-RON2 inh: qHTS for Inhibitors of AMA1-RON; Towards Development of Antimalarial Drug Lead: Primary Screen; 360,000 compounds, 0.2% hits; AID 720542, 2013; AlphaScreen AMA1-biotinylated RON2 peptide binding; Plasmodium falciparum AMA1 (3D7) - RON2 peptide interaction; Potency, µM (series often up to 58.2 µM), actives largely listed as inhibitors; note: nearly all actives have a fitted effect of over 45% in size
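AMA1 (3D7) with his tag at 25 nM final met compounds first, then biotinylated RON2 peptide at 25 nM; detection used donor plus acceptor beads, 10 µg/mL apiece, read by AlphaScreen after 30 min at room temperature.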
Pf growth 96h: Primary qHTS for delayed death inhibitors of the malarial parasite plastid, 96 hour incubation. P. falciparum luciferase reporter growth, 96 h. Potency, µM (series often up to 28.7 µM), hits mostly inhibitors. 320,000 compounds, 6.9% hits. AID 504834, 2011
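Plates of compound plus infected erythrocytes (2% hematocrit, 0.05% parasitemia final) incubate 96 hours, 37 C, 5% CO2. Detection reagent added; reduced luminescence from the parasites' luciferase reporter flags inhibition.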
Shiga toxin inh: A qHTS for Small Molecule Inhibitors of Shiga Toxin. inhibition, % at 38.7 µM. 290,000 compounds, 9.2% hits. Vero cells, Shiga toxin protein synthesis inhibition reporter; in the data active = inhibition mostly above about 28%, no sharp cut-off; inactive = mostly below about 43%
CHX counter: Cycloheximide Counterscreen for Small Molecule Inhibitors of Shiga Toxin. cell reporter, cycloheximide protein synthesis inhibition counterscreen. max response, %. 300,000 compounds, 12% hits; in the data active = max response mostly above about 13%, no sharp cut-off; inactive = mostly below about 14%; note: read at 38.3 µM for the half of the compounds with a filed dose
SARS PLP yeast: qHTS of Yeast-based Assay for SARS-CoV PLP; S. cerevisiae expressing SARS-CoV PLpro, growth rescue; Potency, µM (top dose mostly 32.9 µM), hits mostly activators; 330,000 compounds, 0.19% hits; AID 485353, 2010; calls by dose curve; note: nearly all actives have a fitted effect of over 55% in size
Pf growth 48h: Primary qHTS for delayed death inhibitors of the malarial parasite plastid, 48 hour incubation; P. falciparum luciferase growth in erythrocytes, 48 h; Potency, µM (series often up to 28.7 µM), most hits filed as inhibitors; 310,000 compounds, 5.9% hits
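Compounds are pin-transferred into medium, infected erythrocytes (2% hematocrit, 0.1% parasitemia final) are added, and plates sit one parasite generation at 37 C in 5% CO2. Detection reagent is then added and luminescence measured.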
A number is an active result; - = inactive; ? = inconclusive; . = not tested or not shown; [ ] = remark or other dose. Rows were chosen to be rich in hits. Some 19% of all compounds tested hit in one or more screens of this group. Unless noted, calls come from the whole dose curve; as a rule, active = well fitted curve in the direction sought with a large enough effect; inconclusive = small, poorly fitted or top-dose-only effect, or another doubt; inactive = no such curve, though single readings can be large; an effect the other way counts as inactive or inconclusive.

SMILES	AMA1-RON2 inh	Pf growth 96h	Shiga toxin inh	CHX counter	SARS PLP yeast	Pf growth 48h
Cn1c(-c2ccsc2)c(-c2cccs2)c2cc(-c3ccc4[nH]ccc4c3)ccc21	-	5.9µM	.	.	-	5.2µM
O=C(C1CC1)N(Cc1ccco1)c1nc(-c2ccccc2)cs1	-	?	-	8.3	-	?
O=S(=O)(Cc1ccccc1)NCc1cccnc1	-	-	-	-	-	-
CCOC(=O)CN1C(=O)N[C@@H](CCc2ccccc2)[C@H](C(=O)OC)[C@H]1C	-	.	.	.	.	.
CC(=O)c1cc(F)c(N2CCN(C(=O)C(C)(C)C)CC2)cc1C	-	?	-	-	-	.
Cc1ccc2c(c1)C1(C(=O)N2)N2CCCC2C(C(=O)c2ccc3ccccc3c2)C12C(=O)Nc1ccccc12 (centres undefined)	-	.	-	-	-	.
CC(=O)C1=CCC(c2cccs2)N(S(=O)(=O)c2ccc(C)cc2)C1 (centres undefined)	-	.	.	.	.	.
CCc1ccccc1NC(=O)CSc1nc2n[nH]c(C)c2c(=N)n1-c1ccc(OC)cc1	-	-	-	-	-	?
c1ccc(CN2CCN(c3nc(-c4ccccc4)nc4ccccc34)CC2)cc1	?	.	-	-	-	3.3µM
COc1ccccc1C(=O)COC(=O)C1CCN(S(=O)(=O)c2ccccc2)CC1	-	.	.	.	.	.
CCOC(=O)C1=C(C)NC2=C(C(=O)CC(C)(C)C2)C1c1ccc2c(c1)CCCN2C (centres undefined)	-	-	-	-	-	13.1µM
O=c1oc2ccccc2nc1/C=C(O)/C=C/c1ccc(F)cc1	-	?	85.0	43.9	-	-
CCOC(=O)CC(=O)CSc1nc2cc(C)ccc2cc1C	-	13µM	-	-	-	?
CCOc1ccc2[nH]c3c(N4CCN(c5ccccn5)CC4)ncnc3c2c1	-	-	-	-	-	?
O=C(NCc1ccccc1)C1=C[C@@H](c2coc3ccccc3c2=O)C[C@@H](OCCCCO)O1	-	?	-	-	-	?
Cc1nc(N)sc1C(=O)Nc1ccccc1	-	?	68	35	-	-
Cc1ccc(-c2cc(C(=O)NCc3cccnc3)no2)cc1	-	-	49.7	53.3	-	-
OC(c1cccc(Cl)c1)c1nc(-c2ccc3c(c2)OCO3)cs1 (centres undefined)	-	.	.	.	.	.
Cc1nc2ccccc2nc1N1CCOCC1	-	-	-	-	-	.
O=C(CN1C(=O)CCC1=O)c1ccc(-c2ccccc2)cc1	-	-	83	63	-	-
CCOC(=O)c1ccc(NC(=O)COc2ccccc2CNCCO)cc1	-	?	-	-	-	?
COc1cc2c(cc1OC)-c1cc(Nc3cccc(C)c3)nc(=O)n1CC2	-	-	-	-	-	-
COc1c(C)cc(C(=O)C2CCCN(C(=O)c3cccc(-n4cccn4)c3)C2)cc1C (centres undefined)	-	-	-	12.6	-	-
CC1CCCC(C)N1C(=O)c1cc(-c2cccs2)on1 (centres undefined)	-	-	70	26	-	-
CCOC(=O)C1(CCOc2ccccc2)CCN(Cc2ccc(O)c(OCC)c2)CC1	-	-	-	-	-	14.7µM
SMILES	AMA1-RON2 inh	Pf growth 96h	Shiga toxin inh	CHX counter	SARS PLP yeast	Pf growth 48h
COc1ccccc1N1CCN(C(=O)CSc2nc3ccccc3o2)CC1	-	.	111	41	-	-
COc1cccc(Nc2ccc([N+](=O)[O-])c3nonc23)c1	?	?	-	-	-	-
COc1ccc(OC)c(N(CC(=O)N2CCN(c3cc(Cl)ccc3C)CC2)S(C)(=O)=O)c1	-	.	-	-	-	?
CCOC(=O)C(N)CSC1CC(=O)N(c2ccc(C(=O)OC)cc2)C1=O (centres undefined)	-	5.2µM	-	-	?	-
O=C1CCN(CCc2ccccc2)CCN1[C@H](CO)c1ccccc1	-	?	-	-	-	?
COc1ccc(NC(C)=O)cc1NC(C)C(=O)Nc1cc(C(F)(F)F)ccc1N1CCOCC1 (centres undefined)	-	?	-	-	-	3.7µM
Cc1noc(C)c1S(=O)(=O)Nc1ccc2c(c1)C(=O)N([C@H](C)CO)C[C@H](C)[C@@H](CN(C)C(=O)Nc1ccccc1)O2	-	.	.	.	-	.
N#CC1=C(N)C(C#N)(C#N)[C@H](c2cccnc2)[C@H]2CN(C(=O)OCc3ccccc3)CC=C12	-	13µM	-	-	-	?
COc1ccc(Cl)cc1NC(=S)Nc1cccnc1	-	-	-	-	-	-
Cn1c(=O)[nH]c(=O)c2c1nc(N1CCOCC1)n2CCCSc1ncccn1	-	-	-	11	-	-
CC(=O)CC(c1ccccc1)c1c(O)c2ccccc2oc1=O (centres undefined)	-	-	-	-	-	-
CCNC(=O)COc1ccc(Br)cc1Cl	?	-	59.8	27.6	-	-
CC1(C)CC(=O)C2=C(C1)OC(N)=C(C#N)C2c1cn(-c2ccccc2)nc1-c1ccccc1 (centres undefined)	-	?	-	18	-	-
CC1CC(C)CN(S(=O)(=O)c2ccc(C(=O)N3CCN(c4ccccc4)CC3)cc2)C1 (centres undefined)	-	?	-	-	-	?
CCOc1ccc2[nH]c(C(=O)N/N=C/c3cc(OC)c(OC)c(OC)c3)cc2c1	-	12µM	-	-	-	.
CCOCc1nnc(NC(=O)c2cc(OC)c(OC)cc2[N+](=O)[O-])s1	-	-	-	-	-	-
O=C1CCCc2cc3c(cc21)CC1(C3)Cc2cc3c(cc2C1)C(=O)CCC3	-	?	-	-	-	5.22µM
Cc1cc(C)c(C)c(S(=O)(=O)N2CCN(C(=O)CCC(=O)N3CCOCC3)CC2)c1C	-	?	-	-	-	-
O=C(COC(=O)C12CC3CC(CC(Br)(C3)C1)C2)Nc1c(F)cccc1F	-	.	.	.	-	.
O=C(Cc1ccccc1[N+](=O)[O-])OCc1cccc([N+](=O)[O-])c1	.	-	91.7	31.5	-	-
Cc1ccc(CNC(=O)C2CCC(=O)N(CCc3cccc(F)c3)C2)s1 (centres undefined)	-	-	-	-	-	-
Cc1cccc(N(Cc2ccccc2)C(=O)c2cc(S(=O)(=O)N3CCOCC3)ccc2Cl)c1	-	?	.	.	-	12µM
NC(=S)Nc1cccc(O)c1	-	-	-	-	-	-
Cc1ccc2c(c1)-n1c(nc3cc(Cl)ccc3c1=O)C(CC(C)C)NC2=O (centres undefined)	.	.	.	.	-	.
O=C(O)c1cc(N/N=C/C=C/c2ccccc2[N+](=O)[O-])ccc1Cl	-	-	68	42	-	-
O=C1CN(S(=O)(=O)c2cccc(C(=O)O)c2)c2ccccc2N1	-	-	-	-	-	-
O=C(CN1CCC(NC(=O)c2ccco2)CC1)Nc1cccc2ccccc12	-	10µM	-	-	-	?
O=C1CC(c2ccco2)CC2=C1C(c1ccncc1)n1nc(C(F)(F)F)nc1N2 (centres undefined)	.	.	-	-	.	.
